Values joined by “and” are separate entries in the source; they are usually repeats but may differ in a detail not shown here. Identical values can stand only once. Hit rate of the full screen: of about 5,500 compounds, about 2,000 (36%) were called active. About 18% were inconclusive and are not listed. No stated cut-off is given here; in the data, active means normalized growth mostly below about 0.91 (no sharp cut-off); inconclusive means no clear call, values can overlap the other calls; inactive means mostly above about 0.92. Some of the results follow.
Assay: chemical genetic growth profiling, strain panel (AID 1159580);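 further: tested at 20 µM; growth read once vehicle control cultures reached saturation at 30 °C; 1 = growth at the plate median or of vehicle wells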
Settings: S. cerevisiae deletion strains, growth OD

Measured: normalized growth

COc1cc2c(cc1OC)Cc1cc(OC)c(OC)cc1Cc1cc(OC)c(OC)cc1C2
inactive: locus YAL021C, strain ccr4, stronger effect = lower value 1.03 | locus YAL026C, strain drs2, stronger effect = lower value 1.04 | locus YAL030W, strain snc1, stronger effect = lower value 1.03 | locus YBL061C, strain skt5, stronger effect = lower value 1.03 | locus YBR009C, strain hhf1, stronger effect = lower value 1.03 | locus YBR021W, strain FUR4, stronger effect = lower value 1.02 | locus YBR023C, strain chs3, stronger effect = lower value 1.03 | locus YBR171W, strain sec66, stronger effect = lower value 1.05 | locus YBR229C, strain ROT2, stronger effect = lower value 1.02 | locus YBR231C, strain swc5, stronger effect = lower value 1.04 | locus YBR279W, strain paf1, stronger effect = lower value 1.02 | locus YCL011C, strain gbp2, stronger effect = lower value 1.04 | locus YCL016C, strain dcc1, stronger effect = lower value 1.03 | locus YCL029C, strain bik1, stronger effect = lower value 1.02 | locus YCL061C, strain MRC1, stronger effect = lower value 1.02 | locus YCL069W, strain vba3, stronger effect = lower value 1.02 | locus YCR088W, strain abp1, stronger effect = lower value 1.02 | locus YDL005C, strain med2, stronger effect = lower value 1.03 | locus YDL035C, strain GPR1, stronger effect = lower value 1.01 | locus YDL040C, strain nat1, stronger effect = lower value 1.05 | locus YDL074C, strain BRE1, stronger effect = lower value 1.03 | locus YDL101C, strain DUN1, stronger effect = lower value 1.02 | locus YDL134C, strain PPH21, stronger effect = lower value 1.02 | locus YDL185W, strain tfp1, stronger effect = lower value 1.02 | locus YDL192W, strain arf1, stronger effect = lower value 1.05 | locus YDR001C, strain nth1, stronger effect = lower value 1.02 | locus YDR069C, strain doa4, stronger effect = lower value 1.04 | locus YDR101C, strain arx1, stronger effect = lower value 1.07 | locus YDR137W, strain rgp1, stronger effect = lower value 1.08 | locus YDR150W, strain NUM1, stronger effect = lower value 0.978 | locus YDR159W, strain sac3, stronger effect = lower value 1.05 | locus YDR162C, strain NBP2, stronger effect = lower value 1.03 | locus YDR195W, strain ref2 1.01 | locus YDR297W, strain sur2, stronger effect = lower value 1.03 | locus YDR318W, strain mcm21, stronger effect = lower value 1.02 | locus YDR334W, strain swr1, stronger effect = lower value 1.02 | locus YDR335W, strain msn5, stronger effect = lower value 1.03 | locus YDR388W, stronger effect = lower value 1.03 | locus YDR392W, strain spt3, stronger effect = lower value 0.993 | locus YDR502C, strain sam2, stronger effect = lower value 1.03 | locus YEL003W, strain gim4, stronger effect = lower value 1.04 | locus YEL037C, strain rad23, stronger effect = lower value 1.02 | locus YEL061C, strain CIN8 (second series), stronger effect = lower value 1.03 | locus YEL061C, strain CIN8, stronger effect = lower value 1.01 | locus YER015W, strain faa2, stronger effect = lower value 1.03 | locus YER016W, strain bim1, stronger effect = lower value 1.02 | locus YER110C, stronger effect = lower value 1.03 | locus YER111C, strain swi4, stronger effect = lower value 1.03 | locus YER155C, strain BEM2 (second series), stronger effect = lower value 1.03 | locus YER155C, strain BEM2, stronger effect = lower value 1.01 | locus YER167W, strain BCK2, stronger effect = lower value 1.01 | locus YFR010W, strain ubp6, stronger effect = lower value 1.05 | locus YGL078C, strain dbp3, stronger effect = lower value 1.03 | locus YGL086W, strain mad1, stronger effect = lower value 0.979 | locus YGL167C, strain pmr1, stronger effect = lower value 1.04 | locus YGL173C, strain kem1, stronger effect = lower value 1.04 | locus YGL227W, strain vid30, stronger effect = lower value 1.04 | locus YGL240W, strain doc1, stronger effect = lower value 1.03 | locus YGL248W, strain PDE1, stronger effect = lower value 1.02 | locus YGL253W, strain hxk2, stronger effect = lower value 1.02 | locus YGR078C, strain PAC10, stronger effect = lower value 1.02 | locus YGR135W, strain pre9, stronger effect = lower value 1.06 | locus YGR252W, strain gcn5, stronger effect = lower value 1.05 | locus YHR013C, strain ard1, stronger effect = lower value 1.05 | locus YHR027C, strain rpn1, stronger effect = lower value 1.04 | locus YHR030C, strain SLT2, stronger effect = lower value 1.01 and 1.02 | locus YHR079C, strain IRE1 (second series), stronger effect = lower value 1.02 | locus YHR079C, strain IRE1, stronger effect = lower value 1.06 | locus YHR094C, strain hxt1, stronger effect = lower value 1.03 | locus YHR129C, strain ARP1, stronger effect = lower value 1.01 | locus YHR142W, strain chs7, stronger effect = lower value 1.03 | locus YHR200W, strain rpn10, stronger effect = lower value 1.03 | locus YIL066C, strain RNR3, stronger effect = lower value 1.01 | locus YIL073C, strain SPO22, stronger effect = lower value 1.04 | locus YIL125W, strain kgd1, stronger effect = lower value 1.04 | locus YIR030C, strain dcg1, stronger effect = lower value 1.02 | locus YJL092W, strain hpr5, stronger effect = lower value 1.03 | locus YJL095W, strain BCK1 (second series), stronger effect = lower value 1.02 | locus YJL095W, strain BCK1, stronger effect = lower value 1.02 and 1.03 | locus YJL115W, strain asf1, stronger effect = lower value 1.04 | locus YJL129C, strain trk1, stronger effect = lower value 1.05 | locus YJL134W, strain LCB3, stronger effect = lower value 0.998 | locus YJL154C, strain vps35, stronger effect = lower value 1.01 | locus YJL164C, strain tpk1, stronger effect = lower value 1 | locus YJL166W, strain qcr8, stronger effect = lower value 1.03 | locus YJL168C, strain set2, stronger effect = lower value 1.03 | locus YJL187C, strain SWE1 (second series), stronger effect = lower value 1.03 | locus YJL187C, strain SWE1, stronger effect = lower value 1.03 | locus YJR043C, strain POL32, stronger effect = lower value 1

Source: PubChem BioAssay AID1159580 (chemical genetic matrix, 2015)
